# Assay outcomes deposited in PubChem by several laboratories.
# Rows were chosen to be rich in hits. Some 1.3% of all compounds tested hit in one or more screens of this group.
# RTF Ca sens act – cardiac RTF calcium sensitivity activators, primary screen, biochemical, IANBD-TnC fluorescence, EC20 calcium | IANBD-labeled TnC RTF fluorescence at EC20 calcium; 0% EC20 calcium, 100% full calcium | 340,000 compounds, 0.24% hits | activation, % at 7.2 µM;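 active = activation above the mean over all tested compounds plus 3 SD, cut at about 30% in these data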;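 also: rise in fluorescence read as greater calcium sensitivity of cardiac thin filaments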
# LANA DNA inh – inhibitors of KSHV C-LANA binding to DNA, primary screen, biochemical, fluorescence polarization, FAM-LBS DNA, MBP-C-LANA, single point; Kaposi's sarcoma herpesvirus LANA C-terminal domain (residues 932-1162) DNA binding; inhibition, % at 9 µM; 340,000 compounds, 0.078% hits;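 active = highest replicate inhibition at or above 60% at 9 µM, even if other replicates fall short; inactive = all replicates below 60% inhibition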;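 also: 0% = neutral control wells and 100% = 4 µM acridine orange control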
# CRFR2-BP ag – agonists of CRF-BP/CRF-R2 complex, primary screen, cell-based, HEK293, calcium dye fluorescence, uHTS. calcium dye fluorescence (FLIPR); percent of saturating CRF peptide response. activation, % at 13.2 µM. 350,000 compounds, 0.46% hits. AID 588473, 2011;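 active = activation of at least 50%, plus an integration ratio under a set limit after plate pattern correction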;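 also: plate controls were neutral control wells without compound for no effect and CRF at EC100 for full effect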
# CRFR2-BP antag – antagonists of CRF-BP/CRF-R2 complex, primary screen, cell-based, HEK293, calcium dye fluorescence, uHTS; CRF-induced calcium fluorescence; 350,000 compounds, 0.59% hits; inhibition, % at 11.8 µM;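 active = inhibition of the ligand-induced calcium signal above about 50% at the single tested concentration, limit read from the data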
# Cardiac RTF inh – cardiac RTF calcium sensitivity inhibitors, primary screen, biochemical, IANBD-TnC fluorescence, EC70 calcium; AID 493244, 2011; IANBD-labeled cardiac RTF, Ca2+ fluorescence; 340,000 compounds, 0.12% hits; Troponin I, cardiac muscle (Homo sapiens) + Troponin T, cardiac muscle (Homo sapiens) + …; inhibition, % at 7.15 µM;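 active = inhibition above the mean inhibition of all tested compounds plus 3 SD, cut at about 17% in these data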;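 also: assay run at fixed EC70 calcium of 1.6 mM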
# Keap1-Nrf2 PPI – Keap1-Nrf2 protein-protein interaction inhibitors, primary screen, biochemical, fluorescence polarization, single point; Kelch-like ECH-associated protein 1 (Homo sapiens), Q14145; Keap1 Kelch-Nrf2 peptide fluorescence polarization, 1536-well; inhibition, % at 9.4 µM; 340,000 compounds, 0.15% hits; AID 504523, 2011; in the data active = inhibition above about 12%;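 also: human Keap1 Kelch domain with fluorescein labeled Nrf2 9mer peptide probe; 0% = neutral control wells and 100% = peptide positive control; higher means more block of Keap1 binding to Nrf2 peptide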
# Target sequence (Q14145 whole entry, looked up, the tested form may be a part): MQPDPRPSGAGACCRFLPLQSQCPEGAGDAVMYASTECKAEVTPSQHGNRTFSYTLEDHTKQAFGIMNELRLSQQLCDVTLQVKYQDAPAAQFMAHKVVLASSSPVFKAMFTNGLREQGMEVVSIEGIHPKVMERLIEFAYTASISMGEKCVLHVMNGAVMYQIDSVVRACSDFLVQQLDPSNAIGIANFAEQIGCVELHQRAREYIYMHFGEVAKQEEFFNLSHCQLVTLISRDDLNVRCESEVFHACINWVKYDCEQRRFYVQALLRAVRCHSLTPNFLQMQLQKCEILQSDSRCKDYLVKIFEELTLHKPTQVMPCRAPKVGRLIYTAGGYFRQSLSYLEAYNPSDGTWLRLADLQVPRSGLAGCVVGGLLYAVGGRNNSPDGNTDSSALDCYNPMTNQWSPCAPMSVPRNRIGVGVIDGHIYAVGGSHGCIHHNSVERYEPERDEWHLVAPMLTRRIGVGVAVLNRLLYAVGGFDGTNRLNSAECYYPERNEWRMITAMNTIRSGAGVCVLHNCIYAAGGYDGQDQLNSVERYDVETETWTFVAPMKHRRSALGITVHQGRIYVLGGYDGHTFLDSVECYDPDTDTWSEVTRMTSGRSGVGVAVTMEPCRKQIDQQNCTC
# An asterisk follows results filed as active; . = no result given; ! = not confirmed by another sample.
SMILES,RTF Ca sens act,LANA DNA inh,CRFR2-BP ag,CRFR2-BP antag,Cardiac RTF inh,Keap1-Nrf2 PPI
COc1ccc(O)c(-c2nc(N)nc(N)n2)c1,2.0,-0.6,-0.6,0.4,-0.4,-2.0
CC1(C)Cc2c(sc(NC(=O)C(=O)NCCCN3CCOCC3)c2C(N)=O)CO1,-1.5,1.2,1.2,-7.9,5.1,-7.0
CN(C)c1ccc(/C=C2\SC(=O)N(CC(O)Cn3c4ccccc4c4ccccc43)C2=O)cc1 (centres undefined),54.8*,4.8,95.8*,-103.0,-16.0,-0.6
COc1cc(Cc2nccc3cc(OC)c(OC)cc23)c(S(=O)(=O)O)cc1OC,-2.9,-2.2,-0.5,8.4,-11.2,-2.6
C(=Cc1cnc2ccccc2n1)c1ccc2c(c1)OCO2,.,.,99.5*,-61.8,.,.
CCOc1ccc(NS(=O)(=O)c2ccc(C(=O)NCC(c3cccs3)N3CCOCC3)cc2)cc1 (centres undefined),-6.9,-0.1,60.5*,-32.9,-10.3,0.7
CCCCn1c(=NC(C)=O)c(C#N)cc2c(=O)n3cccc(C)c3nc21,1.5,1.7,2.3,-5.8,-5.2,-3.9
CCN(CC(=O)Nc1c(F)cccc1F)C(=O)c1ccc(S(=O)(=O)N2CCCCCC2)cc1,2.1,-2.0,0.3,-3.4,-11.9,-4.3
CCOCCCNc1nc2c(-c3ccccc3)nnn2c2ccccc12,0.1,-1.3,-3.0,0.1,-8.8,-2.7
O=C(OCC(=O)N1CCN(c2ccccc2)CC1)c1ccccc1OC(F)F,-1.9,0.3,-0.9,5.8,7.1,2.8
CCCCc1ccc(NC(=O)N2CCN(c3cc(C)nc4ccccc34)CC2)c(C)c1,-4.8,1.5,-1.2,-4.8,-0.3,-1.3
CC(NCC(=O)Nc1ccccc1C(=O)NC1CC1)c1cccc(Cl)c1 (centres undefined),2.9,-0.4,-0.4,66.2*,-10.7,-4.1
Cc1[nH]c2ccccc2c1N=Nc1ccccc1F,3.5,-0.6,-1.1,3.3,1.1,-2.6
Cc1ccc(S(=O)(=O)/N=C2\C=C(Nc3cccc(C(=O)O)c3)C(=O)c3ccccc32)c(C)c1,-6.2,5.4,-0.5,66.0*,9.3,6.3
COc1cc(/C=C2\C(=N)N3N=C(S(C)(=O)=O)SC3=NC2=O)ccc1OCCOc1ccc(C)cc1,-5.6,2.9,8.2,72.3*,-11.1,0.2
COc1ccc(/C=N/NS(=O)(=O)c2ccccc2)cc1OC(=O)c1ccc(C)cc1,1.2,-0.9,-3.2,50.6*,4.1,-7.0
O=C(NN1C(=O)C2C3C=CC([C@@H]2C1=O)C31CC1)c1ccccc1 (some centres undefined),10.6,-0.4,1.5,-3.3,-4.3,-6.4
O=C(O)c1cnn(-c2nc(-c3ccc(Cl)c(Cl)c3)cs2)c1C(F)(F)F,0.5,-0.3,-2.3,50.2*,2.3,-1.1
Cc1[nH]n(CCC#N)c(=O)c1CC(=O)N1CCN(c2ccccc2)CC1,1.9,-0.7,1.3,59.8*,5.1,-1.7
CCN1C(=O)c2cccc3c(S(=O)(=O)Nc4ccccc4OC)ccc1c23,-1.7,0.9,128.7*,-133.9,-18.5,-1.4
CCN(C(=O)C(C)N1C(=O)/C(=C/c2ccco2)SC1=S)C1CCS(=O)(=O)C1 (centres undefined),-6.3,5.7,3.2,23.9,-4.8,-2.8
O=C1/C(=C/c2ccccc2)Oc2cc(OC(=O)N3CCOCC3)ccc21,-12.9,-0.8,0.8,3.5,-5.8,1.7
CC1=NOC(=O)/C1=C\c1ccc(-c2cc(Cl)ccc2Cl)o1,-1.9,-1.1,116.5*,-79.2,1.5,2.1
CCN1C(=O)[C@@H]2[C@@H](c3ccc(-c4cccc(Cl)c4)c(OC)c3)N3CCCC[C@@]3(C(=O)OC)[C@@H]2C1=O,-5.7,-3.0,4.3,3.8,-9.8,-3.9
CCOC(=O)C1(Cc2ccccc2)CCN(Cc2cn(CC(=O)OC)c3ccccc23)CC1,7.9,0.6,-0.3,-7.1,-6.2,-6.3
SMILES,RTF Ca sens act,LANA DNA inh,CRFR2-BP ag,CRFR2-BP antag,Cardiac RTF inh,Keap1-Nrf2 PPI
CCN1C(=O)C(=CC=CN(C)c2ccccc2)SC1=S,.,.,103.3*,-64.8,.,.
Cc1c(N=C2N=C(NC(=O)c3cccs3)c3ccccc32)c(=O)n(-c2ccccc2)n1C,15.2,11.1,89.5*,-66.3,-31.5,2.4
Cc1ccc2c(CC(=O)NCc3ccc4c(c3)OCO4)coc2c1,3.1,-2.1,-0.1,-1.6,-1.8,-4.1
O=c1oc2c(CN3CCCCC3)c(O)ccc2cc1-c1nc2ccccc2[nH]1,20.3,15.2,97.4*,-71.0,-48.9,5.4
O=c1c2cc(Br)ccc2nc(-c2ccc([N+](=O)[O-])cc2)n1O,2.0,-0.5,100.6*,12.3,-6.7,3.4
COc1ccccc1CCNC(=O)CCn1nc(C)c2c(C)n(-c3ccccc3)nc2c1=O,-2.5,0.2,-0.2,76.2*,-12.4,-0.5
O=C(NCCN1CCOCC1)c1cccc2c1C(=O)c1ccc(N3CCCC3)cc1S2(=O)=O,14.6,-5.1,14.5,-14.6,-25.1,-32.7
COc1ccc(CNC(=O)CN2CCN(S(=O)(=O)c3c(C)c(C)cc(C)c3C)CC2)cc1OC,-0.8,0.8,-0.6,10.7,-1.9,-1.8
COc1cc(/C=C(\C#N)c2nc3ccccc3s2)cc([N+](=O)[O-])c1O,1.8,-1.3,-0.3,61.4*,2.3,2.2
CCc1ccc([C@@H]2CC=C(C(=O)O)[C@H](c3ccc(C(C)(C)C)cc3)N2S(=O)(=O)c2ccc(C)cc2)cc1,-5.8,-0.8,3.7,50.4*,0.8,-7.7
COCCNC(=O)CN(CC1CCCO1)C(=O)CCC(=O)Nc1ccccn1 (centres undefined),1.1,-0.1,-1.1,57.1*,-2.0,-2.8
O=c1c2ccc(Cl)cc2nc(-c2ccc([N+](=O)[O-])cc2)n1O,5.5,-0.1,59.2*,14.7,0.8,-6.7
COc1ccc2c(c1)-c1nc(/N=C/c3ccc(O)cc3)sc1CC2,-6.0,-1.9,2.2,90.6*,-13.1,-5.6
C=CCC1(CC=C)CCCN1C(=O)C1CCC(=O)N(CCc2ccc(Cl)cc2)C1 (centres undefined),6.3,1.7,1.1,0.4,10.7,-8.4
CC(O)[C@H]1CN=C(N)N1CC(C)(C)C (some centres undefined),5.3,0.2,0.1,0.8,8.1,-4.1
O=S(=O)(Nc1nc2ccccc2s1)c1ccc(Cl)s1,-10.9,-0.1,-0.2,58.4*,-6.1,-4.1
CCOc1ccccc1N(C(=O)c1snc(C(N)=O)c1N)C(C(=O)NCc1ccccc1)c1ccc(O)cc1 (centres undefined),-7.2,-1.3,0.5,4.3,-5.5,-6.0
NC(=O)c1ccc(NCc2ccco2)c([N+](=O)[O-])c1,-5.2,0.4,-4.7,71.0*,-4.7,1.0
